For 26 compounds, Inhibition results are on record in ChEMBL document CHEMBL1157539, “Thousands of chemical starting points for antimalarial lead identification” (Nature, 2010).

This experiment relates to Plasmodium falciparum. The experiment is described as follows: GSK_TCMDC: Inhibition of Plasmodium falciparum 3D7 in whole red blood cells, using parasite LDH activity as an index of growth. Test compounds present at 2uM. The class given is functional.
For `CC(C)COc1ccc(C(O)C(CN2CCCCC2)c2ccccc2)cc1` (stereo unspecified), the Inhibition is 93%. `Cl.N=C(N)NN=Cc1ccc2ccc3ccccc3c2c1` registered an Inhibition of 100%. Turning to `CCn1c(-c2nonc2N)nc2cnc(Oc3cccc(NC(=O)c4ccc(OCCN5CCCCC5)cc4)c3)cc21`, the Inhibition came to 98%.

Consider `Cc1noc(C)c1-c1cccc(CNCc2cccc(-c3cccc(-c4nc5cc(C(F)(F)F)ccc5[nH]4)c3)c2)c1.O=C(O)C(F)(F)F`, for which the Inhibition is recorded as 100%. Then `CC(=O)Nc1cccc(C(=O)Nc2ccc(-c3cccc(-c4nc5cc(F)ccc5[nH]4)c3)cc2)c1`, with 96%; and `CCOC(=O)c1ccc(NC(=O)N(Cc2ccc(-c3ccc(CN4CCNCC4)cc3)cc2)C2CCN(Cc3ccccc3)CC2)cc1.O=C(O)C(F)(F)F`, with 100%. As to `Cc1cccc2nc(-c3cccc(-c4ccc(CNCc5cnn(-c6ccccc6)n5)cc4)c3)[nH]c12.O=C(O)C(F)(F)F`, the Inhibition amounted to 100%. Then `COc1ccc(-c2ccc(NC(=O)c3cccc(Cl)c3)cc2)cc1CN1CCC(O)CC1.O=C(O)C(F)(F)F`, with 100%; and `CC(C)(CNCc1ccc(C(F)(F)F)cc1)c1nc(-c2ccc(Cl)c(O)c2)c(-c2ccncc2)[nH]1.Cl`, with 100%; and `Cc1ccc(F)c(CN2CCC(N3CC(c4ccccc4)(c4ccccc4)OC3=O)CC2)c1Cl`, with 95%. As for `COC(=O)c1cc(/C(C)=N/Nc2nc3ccccc3[nH]2)ccc1O`, the Inhibition was found to be 100%.

In turn, `Cc1cc(N[C@@H](CC(C)C)C(=O)NCc2cccc(F)c2)nc(Nc2ccccc2)n1.O=C(O)C(F)(F)F` displayed an Inhibition of 100%. The compound `COc1ccc(Nc2nc(N/N=C/c3ccc(-c4ccc([N+](=O)[O-])cc4)o3)nc(Nc3ccccc3)n2)cc1` had an Inhibition of 100%. `N#Cc1cncc(-c2nc3c(N4CCC(N5CCCC5)CC4)cccc3n2CCNCc2ccccc2)c1.O=C(O)C(F)(F)F` registered an Inhibition of 100%.

Consider `CCOC(=O)c1ccc(-c2cnc(N)c(-c3nc4cccc(C)c4[nH]3)c2)cc1`, for which the Inhibition came to 100%. Then `Cc1ccc(CNC(=O)[C@H](CCCN)Nc2cc(C)nc(NCC3CCCCC3)n2)cc1.O=C(O)C(F)(F)F`, with 90%; and `CC(C)(C)c1ccc(CN2CCC(CNC(=O)c3cc(-c4ccccc4Cl)cs3)C2)cc1.O=C(O)C(F)(F)F` (stereo unspecified), with 100%. With `CCN(CCNc1nc(NCCc2cnc[nH]2)nc(N(CCC#N)Cc2ccccc2)n1)c1cccc(C)c1`, the Inhibition is 100%. In turn, `CC[C@]1(C)C[C@@H](NC(=O)NC(=O)c2ccc(OC)cc2)[C@]2(C)[C@H](C)CC[C@]3(CCC(=O)[C@H]32)[C@@H](C)[C@@H]1OC(=O)NC(=O)c1ccc(OC)cc1` yielded an Inhibition of 100%.

Take `COc1ccc(C2CC(=O)C3=C(C2)NC(C)=C(C(=O)OC(C)C)C3c2c(F)cccc2Cl)cc1OC` (stereo unspecified): the Inhibition is reported as 93%. Then `COc1cc(-c2nc(-c3ccc([N+](=O)[O-])cc3)c(-c3ccccc3)[nH]2)cc(OC)c1O`, with 98%. Then `COc1ccc(Nc2ncc(Cl)c(Nc3cccnc3C(N)=O)n2)cc1N1CCN(C)CC1.Cl`, with 95%; and `O=CO.O=S1(=O)NCc2ccc(Nc3nccc(Nc4ccc5c(cnn5Cc5ccccc5)c4)n3)cc21`, with 94%. As for `NCCCNc1ccnc2cc(Cl)ccc12`, the figure is 100%; as for `C[C@@H](C(=O)N1CCOCC1)N1CC[C@H](NS(=O)(=O)c2ccc3ccnc(N)c3c2)C1=O.O=CO`, 84%; as for `CCN(CC)S(=O)(=O)c1ccc(C(=O)Oc2ccccc2N(Cc2ccc(OC)cc2)C2=NS(=O)(=O)c3ccccc32)cc1`, 98%.
